{
  "source": "PubChem BioAssay",
  "note": "Activity calls are given as the source filed them. No stated cut-off is given here; in the data, active means fold change permeability below about 0.7 or above about 1.3; inactive means in between.",
  "data": [
    {"experiment": "compounds altering in vitro BBB leakiness – cell-based, FITC-avidin fluorescence, HTS, primary screen (AID 1963498); further: test concentration not given here", "settings": "brain endothelial barrier, actives lie on both sides", "values": [
      {"smiles": "CCn1cc(C(=O)O)c(=O)c2cc3c(cc21)OCO3", "fold change permeability": "1 (inactive)"},
      {"smiles": "O=C(CCCN1CCC(O)(c2ccc(Cl)cc2)CC1)c1ccc(F)cc1", "fold change permeability": "1.2 (inactive)"},
      {"smiles": "COc1cccc2c(NCc3ccccc3)nc(-n3c(N)nc4ccccc43)nc12", "fold change permeability": "0.9 (inactive)"},
      {"smiles": "Cn1cc(C(F)(F)F)nc1-c1ccc(OCC(O)CNCCOc2ccc(O)c(C(N)=O)c2)cc1", "note": "(centres undefined)", "fold change permeability": "1.3 (active)"},
      {"smiles": "C#CCn1c(=O)c2c(ncn2C)n(C)c1=O", "fold change permeability": "0.9 (inactive)"},
      {"smiles": "CNCCC(Oc1ccccc1C)c1ccccc1", "note": "(centres undefined)", "fold change permeability": "0.7 (active)"},
      {"smiles": "CN(C)CCc1c[nH]c2ccc(Cn3cncn3)cc12", "fold change permeability": "1 (inactive)"},
      {"smiles": "COc1ccc2[nH]cc(CCNC(C)=O)c2c1", "fold change permeability": "0.8 (inactive)"},
      {"smiles": "O=c1cc(-c2ccccc2)oc2c(O)c(O)ccc12", "fold change permeability": "1.5 (active)"},
      {"smiles": "COC(=O)Nc1nc2ccc(C(=O)c3cccs3)cc2[nH]1", "fold change permeability": "1.4 (active)"},
      {"smiles": "COC(=O)C(C)(N)Cc1ccc(O)cc1", "note": "(centres undefined)", "fold change permeability": "0.8 (inactive)"},
      {"smiles": "Cc1cccc(C)c1OCC(C)N", "note": "(centres undefined)", "fold change permeability": "0.8 (inactive)"},
      {"smiles": "N[C@@H](COP(=O)(O)O)C(=O)O", "fold change permeability": "1 (inactive)"},
      {"smiles": "CNC(=O)Oc1ccc2c(c1)[C@]1(C)CCN(C)[C@@H]1N2C", "fold change permeability": "0.8 (inactive)"},
      {"smiles": "NCC(O)C1CCCCCCC1", "note": "(centres undefined)", "fold change permeability": "1 (inactive)"},
      {"smiles": "COc1ccc2c(c1)CC[C@@H]1[C@@H]2CC[C@]2(C)[C@@H](NCCCCCCN3C(=O)CCC3=O)CC[C@@H]12", "fold change permeability": "2.2 (active)"},
      {"smiles": "COc1cc2nc(N3CCCN(C)CC3)nc(NC3CCN(Cc4ccccc4)CC3)c2cc1OC", "fold change permeability": "2.2 (active)"},
      {"smiles": "N=C(N)c1ccc(N)cc1", "fold change permeability": "1.1 (inactive)"},
      {"smiles": "c1ccc(Cn2c(NCc3ccco3)nc3ccccc32)cc1", "fold change permeability": "1.6 (active)"},
      {"smiles": "O=C(/C=C/c1ccc(O)cc1)c1ccc(O)cc1O", "fold change permeability": "1.2 (inactive)"},
      {"smiles": "CC(=O)N[C@H]1[C@H]([C@H](O)[C@H](O)CO)OC(C(=O)O)=C[C@@H]1N=C(N)N", "fold change permeability": "0.9 (inactive)"},
      {"smiles": "CCN(CC)CC#CCOC(=O)C(O)(c1ccccc1)C1CCCCC1", "note": "(centres undefined)", "fold change permeability": "1.3 (active)"},
      {"smiles": "Clc1ccc(N2CCN(Cc3c[nH]c4ncccc34)CC2)cc1", "fold change permeability": "1.4 (active)"},
      {"smiles": "CCN(CC)C(=O)c1ccc(O)c(OC)c1", "fold change permeability": "0.8 (inactive)"},
      {"smiles": "O=C1CN2Cc3c(ccc(Cl)c3Cl)N=C2N1", "fold change permeability": "1.1 (inactive)"},
      {"smiles": "c1ccc(-c2cnn3cc(-c4ccc(OCCN5CCOCC5)cc4)cnc23)cc1", "fold change permeability": "1.2 (inactive)"},
      {"smiles": "C#CC(N)CCC(=O)O", "note": "(centres undefined)", "fold change permeability": "1.1 (inactive)"},
      {"smiles": "COc1ccc(CC(C)NCC(O)c2ccc(O)c(NC=O)c2)cc1", "note": "(centres undefined)", "fold change permeability": "0.9 (inactive)"},
      {"smiles": "Brc1c(NC2=NCCN2)ccc2nccnc12", "fold change permeability": "1.6 (active)"},
      {"smiles": "C=CCNc1ncnc2ccc(Br)cc12", "fold change permeability": "1.2 (inactive)"},
      {"smiles": "CCCCCN(CCCOC)C(=O)C(CCC(=O)O)NC(=O)c1ccc(Cl)c(Cl)c1", "note": "(centres undefined)", "fold change permeability": "1 (inactive)"},
      {"smiles": "NCCS(=O)(=O)O", "fold change permeability": "0.8 (inactive)"},
      {"smiles": "C[C@H](CSC(=O)c1ccccc1)C(=O)N1C[C@@H](Sc2ccccc2)C[C@H]1C(=O)O", "fold change permeability": "1 (inactive)"},
      {"smiles": "COc1cc(CNC(=O)CCCCCCC(C)C)ccc1O", "fold change permeability": "0.7 (active)"},
      {"smiles": "CCCc1c(-c2ccc(O)cc2)nn(-c2ccc(O)cc2)c1-c1ccc(O)cc1", "fold change permeability": "1.4 (active)"},
      {"smiles": "CN(C)CCCN1c2ccccc2Sc2ccc(Cl)cc21", "fold change permeability": "1.1 (inactive)"},
      {"smiles": "COc1ccc(CCN(C)CCCC(C#N)(c2cc(OC)c(OC)c(OC)c2)C(C)C)cc1OC", "note": "(centres undefined)", "fold change permeability": "0.9 (inactive)"},
      {"smiles": "O=P(O)(O)C(Cl)(Cl)P(=O)(O)O", "fold change permeability": "1.1 (inactive)"},
      {"smiles": "C[C@]12CC[C@@H]3c4ccc(O)cc4CC[C@H]3[C@@H]1CCC2=O", "fold change permeability": "0.9 (inactive)"}
    ]}
  ]
}
